Epigenetic derep – epigenetic control regulation, reporter derepression. murine LDR cells, GFP reporter derepression, 30 h. Potency, µM (top dose mostly 53.9 µM), most hits filed as activators. actives 0.2% (n = 280,000). AID 1865; also: nearly all actives have a fitted effect of over 60% in size
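Reporter derepression read as number of fluorescent GFP-positive objects, 20-120 um in size, counted by laser-scanning cytometer. Mouse LDR line with an epigenetically silenced CMV-GFP locus; compound incubation 30 h, 37 C.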
PINK1 modulator – changes PINK1 expression. PINK1 immunofluorescence, high-content cytometry, 24 h. actives 0.2% (n = 410,000). Potency, µM (top dose mostly 76.6 µM), most hits filed as activators. AID 624263; active = well fitted activation curve with a large enough effect; inconclusive = small, poorly fitted or top-dose-only effect; cell line not stated here; also: nearly all actives have a fitted effect of over 65% in size
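Stable cell line, 250 cells/well, 12 h attachment; compounds pinned at 5 concentrations, 24 h; CCCP control. Fixed with nuclear dye, primary antibodies 12 h at 10 degrees C, secondary plus cell stain; laser-scanning cytometer read.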
Sfp PPTase inh – blocks B. subtilis Sfp PPTase activity. Q9F4F7. actives 3.5% (n = 310,000). Potency, µM, most hits filed as inhibitors. Biochemical Sfp PPTase activity, qHTS;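 also: the enzyme is Sfp with the accession as filed and its product quenches rhodamine fluorescence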
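With Hepes-Na pH 7.6 buffer containing 10 mM MgCl2, Sfp (15 nM) modified BHQ-2-YbbR (12.5 uM) using rhodamine-CoA (5 uM). Two reads 30 minutes apart at 525/598 nm yielded each well's rate.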
Gal4-VP16 FLuc – counter-screen for ROR gamma inhibitors: Gal4-VP16 reporter; Drosophila S2 Gal4-VP16 UAS-luciferase, luminescence, 20 h; Potency, µM (series often up to 53.6 µM), usual class: inhibitors; actives 3.5% (n = 310,000); AID 2546;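 also: Gal4-VP16 expression switched on by copper sulfate through the metallothionein promoter; nearly all actives have a fitted effect of over 50% in size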
ClpP mod – qHTS Assay for Activators of ClpP; ATP-dependent Clp protease proteolytic subunit (Bacillus subtilis (strain 168)), P80244; purified B. subtilis ClpP, FRET peptide cleavage, 20 min; Potency, µM (doses to about 57.5 µM); actives 1.9% (n = 340,000); active = well fitted falling curve with a large enough effect; inconclusive = small, poorly fitted or top-dose-only effect; inactive = no such curve, though single readings can be large or run the other way; also: the source files actives as falling curves though it sought activators and does not explain the sign; nearly all actives have a fitted effect of over 65% in size
Target sequence (P80244 whole entry, looked up): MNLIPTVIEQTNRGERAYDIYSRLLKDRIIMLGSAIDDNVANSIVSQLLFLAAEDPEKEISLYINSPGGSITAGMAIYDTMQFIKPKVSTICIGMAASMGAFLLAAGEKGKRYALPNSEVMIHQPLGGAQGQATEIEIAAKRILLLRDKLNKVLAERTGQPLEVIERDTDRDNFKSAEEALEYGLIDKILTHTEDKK
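FRET quenching reversal measured ClpP activation: 10 microg/mL B. subtilis ClpP at pH 8 with the FRET-FV decapeptide, read at 430 nm after 320 nm excitation. The 20-min minus 0-min signal was scaled between DMSO/no-enzyme wells and ADEP (5.8 microM final).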
RORg inh – inhibitors of mouse ROR gamma transcriptional activity | Drosophila S2 Gal4-RORgamma UAS-luciferase reporter, 20 h | Potency, µM (titrated, usually from 53.6 µM), hits mostly inhibitors | actives 5.4% (n = 310,000); also: nearly all actives have a fitted effect of over 60% in size
Target sequence (P51450 whole entry, looked up, the tested form may be a part): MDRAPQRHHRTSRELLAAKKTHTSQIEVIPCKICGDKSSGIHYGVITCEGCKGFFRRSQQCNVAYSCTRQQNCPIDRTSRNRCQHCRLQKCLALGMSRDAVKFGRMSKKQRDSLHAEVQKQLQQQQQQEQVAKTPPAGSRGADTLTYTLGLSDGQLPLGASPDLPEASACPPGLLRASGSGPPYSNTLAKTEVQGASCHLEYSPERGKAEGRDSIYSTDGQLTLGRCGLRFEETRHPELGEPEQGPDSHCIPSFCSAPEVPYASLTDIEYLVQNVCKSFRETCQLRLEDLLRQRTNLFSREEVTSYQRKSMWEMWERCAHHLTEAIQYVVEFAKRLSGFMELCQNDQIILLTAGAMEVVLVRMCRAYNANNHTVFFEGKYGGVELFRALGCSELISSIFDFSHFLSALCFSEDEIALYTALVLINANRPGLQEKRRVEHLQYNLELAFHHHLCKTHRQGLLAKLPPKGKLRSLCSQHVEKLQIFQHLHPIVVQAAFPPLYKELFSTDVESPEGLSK
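Read-out: Photinus luciferase luminescence; inhibitors lower reporter signal. Insect Schneider cells with Gal4-ROR gamma fusion under metallothionein promoter, UAS reporter; 700 uM final copper sulfate induction, 20 hr, ambient temperature.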
A number is an active result; - = inactive; ? = inconclusive; . = no result shown; [ ] = remark or other dose. This is a sample that favours compounds with a hit; in the whole collection about 8.1% have one here. Unless noted, calls follow the shape of the dose curve; as a rule, active = well fitted curve in the direction sought with a large enough effect; inconclusive = small, poorly fitted or top-dose-only effect, or another doubt; inactive = no such curve, though single readings can be large; an effect the other way counts as inactive or inconclusive.

SMILES	Epigenetic derep	PINK1 modulator	Sfp PPTase inh	Gal4-VP16 FLuc	ClpP mod	RORg inh
CC/C(=N/Nc1cccc(Cl)c1)c1cnnc(SC)n1	?	20µM	-	-	-	?
Cc1cc(C)c(S(=O)(=O)Nc2ccc[nH]c2=O)c(C)c1	-	-	50.1µM	.	-	-[0.365 µM]
CCCn1c(NC(=O)c2ccccc2)nc2ccccc21	-	-	-	1.78µM	-	0.794µM
CCC(CC)c1nn2c(=O)cc(COc3ccc(NC(=O)c4ccccc4C)cc3)nc2s1	-	-	.	.	-	.
Oc1ccc(/C=N/Nc2ccc(Cl)nn2)cc1O	.	-	79µM	-	-	-
O=C(COc1ccccc1)Nc1nc(-c2cccnc2)cs1	.	-	.	.	-	.
Oc1cc2c(cc1O)[C@@H]1c3ccc(O)c(O)c3OC[C@]1(O)C2	-	.	31.6µM	-	.	-
CCNC(=O)c1c(C)oc2ncn(C)c(=O)c12	-	-	.	.	-	.
CC(=O)N1CCC2(CC1)CN(c1cccc(-c3ccccc3)c1)C2	.	-	?	13µM	.	-
Clc1ccc(-c2cn3ccccc3n2)cc1	.	-	-	-	-	?
C/C(=N\NC(=O)c1cccc(S(=O)(=O)Nc2cccc(Cl)c2)c1)c1cccs1	-	-	-	4µM	.	5µM
C[C@@H]1CC2C3CCC4=CC(=O)C=CC4(C)[C@@]3(F)[C@@H](O)CC2(C)[C@@]1(O)C(=O)CO (stereo partly drawn)	-	.	-	-	.	-
CC(=O)c1cccc(NC(=O)c2ccc3c(c2)CCN3S(=O)(=O)c2ccccc2)c1	-	-	-	12.6µM	-	?
COc1ccc(-c2c(-c3ccccc3OC)sc3ccccc23)cc1OC	.	-	-	-	28µM	-
CC(C)(C)c1ccc(OCc2cc(=O)n3c4c(sc3n2)CCCC4)cc1	-	-	.	.	-	.
CCc1ccc(NC(=O)C(C)OC(=O)c2cccc(S(=O)(=O)N3CCc4ccccc4C3)c2)cc1 (stereo not drawn)	-	-	89µM	-	.	-
Cc1cc(C)n(-c2nnc(NCc3ccc(Cl)cc3)nn2)n1	-	-	-	-	.	?
O=C(N/N=C/c1ccc(Br)cc1)c1cc[n+](Cc2ccccc2)cc1	-	-	79µM	-	-	-
N#C/C(=C(/O)CN1CCOCC1)c1nc2ccccc2s1	-	-	-	-	?	-
CCN(CC)c1ccc(/C=N/NC(=O)c2cccc(S(=O)(=O)N3CCOCC3)c2)cc1	-	-	-	?	-	16µM
COCCCNCCOCCSc1ccc(Cl)cc1	-	-	50µM	-	-	-
CC[N+]1(CC(=O)c2ccc(Cl)cc2)CCCCC1	.	.	.	.	-	.
CCCCc1ccc(NC(=O)CSC2=C(C#N)C(c3ccco3)C3=C(CCCC3=O)N2)cc1 (stereo not drawn)	-	?	7.9µM	-	-	-
Cc1cc2c(c(=O)n1Cc1cccnc1)C(c1cccs1)C(C#N)=C(N)O2 (stereo not drawn)	-	-	79µM	-	-	-
O=C(CSCC(=O)Nc1ccccc1)N/N=C/c1c(O)ccc2ccccc12	-	-	-	3.55µM	-	1µM
SMILES	Epigenetic derep	PINK1 modulator	Sfp PPTase inh	Gal4-VP16 FLuc	ClpP mod	RORg inh
CC1CCCCN1Cc1c(O)ccc2c(=O)c(-c3ccc(Br)cc3)coc12 (stereo not drawn)	.	-	-	-	-	-
CCCCOC(=S)NC(=O)c1sc2ccccc2c1Cl	-	-	-	?	-	5.6µM
Oc1ccc(N=Nc2ccc3c(c2)OCCO3)c(O)c1	-	-	-	10µM	-	8.9µM
O=C(COc1ccccc1Br)NC1CCCC1	-	-	-	-	-	-
O=[N+]([O-])c1ccc(Sc2cccc3cccnc23)c([N+](=O)[O-])c1	?	-	?	7.08µM	-	7.08µM
CCc1ccc(NS(=O)(=O)c2[nH]ncc2C(=O)OC)cc1	-	-	.	.	-	.
COc1cc2c(cc1OC)-c1cc3nc4ccccc4nc3n1C(C)(C)C2	-	.	?	?	.	?
O=C(Nc1c2c(nn1-c1ccc(Cl)cc1)CS(=O)(=O)C2)c1ccc2c(c1)OCO2	-	-	-	-	-	-
CC(=O)c1cccc(NC(=O)c2ccc3c(c2)c(C)c(C)n3Cc2ccc(Cl)cc2)c1	-	-	.	.	-	.
O=C(C=Cc1ccco1)c1ccco1	.	-	.	.	-	.
CN(C)NC(=S)Nc1ccc(Cl)cc1	-	.	-	2.24µM	-	?
CCC(=O)NC(=S)Nc1cccc(-c2nc3ncccc3o2)c1	-	-	-	-	-	13µM
CCOc1ccc(-n2c(C)cc(C(=O)CCl)c2C)cc1	?	-	-	-	-	?
CCN(CC)c1ccc(/C=N/NC(=O)c2ccco2)cc1	-	-	-	?	-	14µM
Cc1ccnc2cc(Cl)cc(Cl)c12	.	.	.	.	-	.
COC(=O)c1cc(=O)n(Cc2cccs2)c(=Nc2ccc(F)cc2)s1	?	-	-	?	-	?
Cn1c(=O)c2nc(-c3ccccc3)oc2c2ccccc21	-	-	-	-	11.2µM	-
Cc1ccc(S(=O)(=O)N2CCN(C(=O)CN3CCc4ccccc4C3)CC2)cc1	-	-	44.7µM	-	-	-
COc1ccc2[nH]c(=O)c(CNc3cc(C)ccc3C)cc2c1	-	-	50µM	-	.	-
CCn1c(O)c(N=NC(=O)CNc2cccc(C)c2)c2ccccc21	-	-	-	-	.	-
COc1ccccc1-n1c(-c2cccnc2)n[nH]c1=S	-	-	50µM	.	-	-[0.365 µM]
CN1CCN(Cc2coc3c(Cl)cc(Cl)cc3c2=O)CC1	.	-	50µM	-	-	-[1.91 µM]
Cc1nc(NS(=O)(=O)c2ccccc2)sc1NC(=O)OC(C)C	-	.	50µM	-	-	-
CCOc1ccc(CN(CCc2ccc3c(c2)OCO3)Cc2cc(OC)cc(OC)c2)cc1	-	-	.	.	-	.
O=C(COc1ccc(Br)cc1Cl)NC(=S)N1CCc2ccccc21	-	-	-	0.71µM	.	0.79µM
SMILES	Epigenetic derep	PINK1 modulator	Sfp PPTase inh	Gal4-VP16 FLuc	ClpP mod	RORg inh
O=C(O)Cc1ccc(NC2(c3ccccc3)C(=O)c3ccccc3C2=O)cc1	-	-	.	.	-	.
O=C(NCCCN1CCN(c2ccc(F)cc2)CC1)Nc1ccccc1Cl	-	-	.	.	-	.
O=C(Cn1ncc2c3ccccc3n(Cc3cccc(Cl)c3)c2c1=O)NCCCN1CCCCC1	-	-	.	.	-	.
CCOC(=O)CNc1ncnc2c1nnn2C	-	-	.	.	-	.
Cc1cccn2c(=O)c(C(=O)N3CCN(c4ccc(Cl)cc4)CC3)cnc12	-	-	.	.	-	.
Cc1ccsc1/C=N/NC(=O)c1nnn(-c2nonc2N)c1CN(C)c1ccccc1	.	-	-	3.2µM	-	4µM
CSc1nc(SCC(=O)NCc2ccco2)c2c3c(sc2n1)COC(C)(C)C3	-	12.6µM	-	-	-	-

From PubChem
